Assay results published in PubChem BioAssay AID977630 (Broad Institute, 2014).
Out of some 1,600 compounds screened, fewer than 10 were called active. Roughly 48% stayed inconclusive and do not appear here.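 The calls were made as follows: active = Normal-ribosome green reporter loss at least double humanized-ribosome red reporter loss, with overall culture growth inhibition under a set limit; inconclusive = no clear call, values can overlap the other calls; inactive = the rest.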 These entries were drawn from the full list. Potency and affinity values are given separately.

Experiment: growth inhibition of wild-type GFP E. coli, H38-humanized RFP comparator, dose response, H38 mutant RFP vs wild-type GFP, cherry-pick (AID 977630);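 also: wild-type GFP strain mixed equally with humanized-ribosome H38 mutant expressing RFP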
Details: mixed culture, 24 h; series mostly up to 50 µM; activity change, negative = inhibition: at the top concentration

Activity change, negative = inhibition, inactive:
CCCN1C(=O)C(O)(c2c(C)[nH]c3ccccc23)c2ccccc21 (stereo not given) -18.9, COc1ccc(CNC(=O)c2sc3nc4c(c(C(F)(F)F)c3c2N)CCC4)cc1OC -11.4, CN(Cc1ccc([N+](=O)[O-])cc1)c1ccccc1 -10.1, Cc1ccc(NCC(=O)c2ccc(C)cc2)cc1 0.121, Cn1c(=O)c2c(-c3ccccc3)n(-c3cc([N+](=O)[O-])ccc3N)cc2n(C)c1=O -18.8, CC1(C(=O)NS(=O)(=O)c2cccc(C#N)c2)CCN1C(=O)C1(c2ccc(Cl)cc2)CCC1 (stereo not given) -1.38, C[C@@H]1CN([C@@H](C)CO)C(=O)c2cccc(NC(=O)c3nc4ccccc4s3)c2O[C@@H]1CN(C)CC1CC1 -19.9, Cc1nc(-c2ccc([N+](=O)[O-])cc2)c(-c2ccccc2)o1 -20.8, O=C(CN1CCN(S(=O)(=O)c2ccc(Cl)cc2)CC1)Nc1ccc2c(c1)CCC2 -9.95, CC(NC(=O)c1ccncc1)c1ccc(Cl)cc1Cl (stereo not given) -19.8, O=C(Nc1ccn(Cc2ccc(Cl)cc2)n1)c1ccccc1 -0.788, CCCOC(=O)c1ccc(NC(=O)c2nc3nc(C)cc(C)n3n2)cc1 -9.11, C[C@@H]1CCCCO[C@H](CN(C)C(=O)CCCN(C)C)[C@H](C)CN([C@@H](C)CO)C(=O)c2cc(NC(=O)Nc3cccc4ccccc34)ccc2O1 14.9, CCOc1ccccc1C(=O)NCC(=O)OCCOc1cccc(Cl)c1 -4.31, CCOC(=O)C(C)(C)n1nnc(-c2ccc([N+](=O)[O-])cc2)n1 -7.22, O=c1c2ccccc2nc(SCc2ccccc2)n1CC1CCCO1 (stereo not given) -7.73, Cc1ccc(N2C(=S)NC3c4cc(Cl)ccc4OC2(C)C3C(=O)N(C)C)cc1 (stereo not given) -10.2, CC1(c2ccc3ccccc3c2)NC(=O)N(CC(=O)N2CCN(c3ccccc3O)CC2)C1=O (stereo not given) -0.089, O=C(Nc1ccc(Br)cc1)c1cccnc1N1CCCCC1 -2.35, CCc1ccc2nc(SCC(=O)Nc3ccccc3N3CCOCC3)c(C#N)cc2c1 26.5, CSc1nc2ccc(NS(=O)(=O)c3ccc([N+](=O)[O-])cc3)cc2s1 -13.8, COc1ccc(C2CC(c3cccs3)=Nc3ccccc3S2)cc1 (stereo not given) -8.48, Cc1ccccc1CSc1nnc(-c2ccccn2)n1C -8.9, CCOC(=O)c1c(C)[nH]c(C)c1S(=O)(=O)NCCN1CCN(c2ccccc2F)CC1 -19, O=C(CSc1nnc(COc2cccc3cccnc23)o1)c1ccc(F)cc1 -5.21, O=C(O)c1nn2c(C(F)(F)F)cc(-c3cccs3)nc2c1Cl -5.18, COc1ccc(CC(=O)Nc2cc(S(=O)(=O)Nc3ccc(OC)cc3)ccc2OC)cc1 -1.66, COC(=O)c1cc(C)sc1NC(=O)CC1Nc2ccccc2NC1=O (stereo not given) -8.77, COC(=O)c1sccc1NC(=O)CNC(=O)c1ccccc1 0.487, CCOC(=O)c1cccc(OS(=O)(=O)Cc2ccccc2)c1 -12, CCOc1ccccc1N1CC(C(=O)Nc2cccc(S(=O)(=O)N3CCCCC3)c2)CC1=O (stereo not given) -13.4, c1cc2cc(-c3c(-c4ccc5c(c4)OCO5)noc3-c3ccsc3)ccc2[nH]1 1.33, Cc1cc(C)cc(NC(=O)COC(=O)CC2CCCC2)c1 6.08, COc1cc(SC)ccc1C(=O)N(Cc1ccccc1)c1ccccn1 -8.93, COC(=O)c1nc(-c2ccc(C)cc2)[nH]c1C(C)(C)C -4.35, O=C(O)CNC(=O)C(c1ccccc1)c1ccccc1 3.94, O=C(C[n+]1ccc(Cc2ccccc2)cc1)Nc1ccc([N+](=O)[O-])cc1Cl -2.8, CN(C)S(=O)(=O)c1cccc(NC(=O)c2ccc3c(c2)S(=O)(=O)N=C2CCCCCN23)c1 -18.5, CC1Cc2cc(-c3csc(NC(=O)Cc4ccccc4)n3)ccc2N1S(C)(=O)=O (stereo not given) 1.07, CCN=C1NN=C(c2ccc(C)cc2)CS1 3.76, COc1cc(CCN(C(=O)c2cc3ccccc3[nH]2)C(c2ccccn2)c2nc3ccccc3[nH]2)cc(OC)c1 (stereo not given) -14, NS(=O)(=O)c1ccc(CCNC(=O)CCCCCNc2nc(=S)[nH]c3ccccc23)cc1 -12, CC(C)(C)S(=O)(=O)Cc1nc(-c2ccc(Cl)c(Cl)c2)cs1 -9.14, Fc1ccc(-c2nc3ccc(Cl)cn3c2Cc2cccc(Cl)c2)cc1 -14.6, Cc1cc(C(N)=O)nn1-c1c(Cl)cc(Cl)cc1Cl -5.75, Cc1ccc(NC(=O)COC(=O)CCNS(=O)(=O)c2c(Cl)cccc2Cl)cc1 1.03, CSc1nnnn1-c1ccc(Cl)cc1 -7.03, Cc1noc(C)c1S(=O)(=O)N(Cc1ccccc1)C(C)C -6.23, Cc1cccc(-n2cnc3cc([N+](=O)[O-])ccc32)c1 -3.92, Cc1ccc(S(=O)(=O)N2CCCCC2C(=O)N2CCN(c3ccccc3F)CC2)cc1 (stereo not given) -9.62, COC(=O)c1cc(C(=O)c2c(C)cc3ccccn23)cc([N+](=O)[O-])c1 -18.9, [O-][n+]1ccccc1/C=C/c1ccccc1 -10.1, Fc1ccccc1C1CCN(Cc2nc(COc3ccccc3)no2)C1 (stereo not given) 2, CC(=O)c1ccc(OCC(=O)Nc2ccc3c(c2)CCC3)cc1 -2.25, Cc1ccc(Cc2c(-c3cccc(Br)c3)nc3ccc(C)cn23)cc1 -2.64, COc1ccc(S(=O)(=O)N2CCOc3ccccc32)cc1 -7.99, COc1ccc(-c2csc(NC(=O)c3ccccc3S(C)(=O)=O)n2)cc1 -8.44, O=C(OCC(=O)N1CCOCC1)c1cccc(S(=O)(=O)N2CCCc3ccccc32)c1 -7.89, O=C(CCC(=O)N1CCN(c2ccc(F)cc2)CC1)c1ccc(F)cc1 -7.74, COc1ccc(C(=O)Nc2cccc3ccccc23)cc1 -9.35, Cc1cc(-c2ccc(C)c(S(=O)(=O)NCC3CCN(Cc4ccccc4F)CC3)c2)on1 -4.91, O=S(=O)(c1cnc(Cl)c(Cl)c1)N1CCc2ccccc21 -6.18, O=C(COC(=O)c1ccccc1O)NCCC1=CCCCC1 -14.3, C=CCN(c1ccccc1)S(=O)(=O)c1ccc(Cl)c(C(=O)OCC(=O)NCCCN2CCCC2=O)c1 -3.83, CCN(C(=O)COC(=O)CCc1ccccc1)c1ccccc1 -2.42
